Results on 7 sequences are retold here after the supplement of paper PMC6555819.

What all share (assay): PBM binding z-score (relative to random genomic background probes); higher = stronger binding; sequences stand for … in GC…GCGATTGACAGCGTAGAATGAAGG
The subject of test [1] is LXRa:RXRa (NR concentration 270 nM, RXRa partner concentration 90 nM). The method, boiled down: (§1)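 Binding z-scores were set against random background probes. The data came from custom Agilent 4×180K protein-binding microarrays carrying double-stranded probes with 34-nt variable regions, incubated 1 h with ligand-free nuclear receptor dimers. Partner-specific antibodies detected binding, and scanned fluorescence was regression-normalized.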

For test [2], the system named is LXRa homodimer (NR concentration 270 nM). The method, boiled down: as §1
Test [3] relates to LXRb homodimer (NR concentration 270 nM). The method, boiled down: as §1
In test [4] the test system is PPARg:RXRa (NR concentration 180 nM, RXRa partner concentration 90 nM). The method, boiled down:
as §1

Test [5] concerns PPARg:RXRa 270nM:90nM, anti-RXR (NR concentration 270 nM, RXRa partner concentration 90 nM). The method, boiled down:
as §1

The test system of test [6] is PPARg:RXRa 30nM:10nM, anti-RXR (NR concentration 30 nM, RXRa partner concentration 10 nM). The method, boiled down: as §1
Test [7] deals with PPARg:RXRa 90nM:30nM, anti-RXR (NR concentration 90 nM, RXRa partner concentration 30 nM). The method, boiled down: as §1
Test [8] concerns PPARg:RXRa DBDmut IVT, anti-RXR (DBD mutation: RXRa K156A/R161A, NR concentration 270 nM, RXRa partner concentration 90 nM). The method, boiled down: as §1
Test [9] has as its system PPARg:RXRa IVT, anti-PPARg (NR concentration 270 nM, RXRa partner concentration 90 nM). The method, boiled down: as §1
The subject of test [10] is PPARg DBDmut:RXRa IVT, anti-PPARg (DBD mutation: PPARg1 K132A/R137A, NR concentration 270 nM, RXRa partner concentration 90 nM). The method, boiled down: as §1
Test [11] relates to PPARg DBDmut IVT, anti-PPARg (DBD mutation: PPARg1 K132A/R137A, NR concentration 270 nM). The method, boiled down:
as §1

In test [12] the test system is PPARg homodimer (NR concentration 180 nM). The method, boiled down:
as §1

The test system of test [13] is PXR:RXRa (NR concentration 270 nM, RXRa partner concentration 90 nM). The method, boiled down: as §1
Test [14] relates to PXR homodimer (NR concentration 270 nM). The method, boiled down: as §1
The test system of test [15] is RARa:RXR (NR concentration 270 nM, RXRa partner concentration 90 nM). The method, boiled down: as §1
Test [16] deals with RARa homodimer (NR concentration 270 nM). The method, boiled down:
as §1

The test system of test [17] is RARb:RXRa (NR concentration 270 nM, RXRa partner concentration 90 nM). The method, boiled down: as §1
Test [18] deals with RARb homodimer (NR concentration 270 nM). The method, boiled down:
as §1

Test [19] has as its system PPARa:RXRa (NR concentration 270 nM, RXRa partner concentration 90 nM). The method, boiled down: as §1

In the case of GATACAGGGTCAGCTACAGGCCAGAGTATGGAAA, the PBM binding z-score in test [1] was 2.54; in test [2], -0.531; in test [3] it was -0.596; in test [4], 4.13; in [5], 3.43; in test [6], 0.683. For the same sequence, the PBM binding z-score in [7] is 2.17; in test [8], 1.22; in [9] it was 2.25; in test [10], 0.112; in test [11], -0.146; in [12], 1.47. Besides, the PBM binding z-score is 2.17 in test [13]; -0.273 in [14]; 3.3 in test [15]; 0.244 in [16]; 4.02 in [17]; 2.99 in [18].

Consider CCTACTGGGCCAAAAAGTTCATTGATGCCGATAA, for which the PBM binding z-score in test [1] was 1.47; in test [2], 2.92; in [3], -0.369; in test [4], 1.09; in test [5], 1.53; in [6] it was 0.0164. The PBM binding z-score in test [7] was 1.05; in test [8], 3.74; in test [9], 2.64; in test [10], -1.13; in test [11], -0.236; in [12], 1.35. The PBM binding z-score is 2.98 in test [13]; 9.58 in [14]; 1.23 in [15]; 0.294 in test [16]; 2.24 in test [17]; 2.64 in [18].

Regarding CGAACTAGGTCGTCCAGGACAGTGAATACATTGA, the PBM binding z-score in [1] was 0.121; in test [2] it was -0.214; in test [3] it was -0.486; in test [4], 2.47; in test [5], 1.89; in test [6], 0.4. The PBM binding z-score in test [7] is 1.39; in test [8], 5.71; in test [9] it was 4.97; in test [10], 0.213; in test [11], 0.237; in test [12], -0.545. Besides, the PBM binding z-score in test [13] was 0.256; in test [14], -0.263; in [15], 0.281; in test [16], -0.365; in test [17], 1.14; in [18], 0.392.

On to CGAACGAGGTCATTGACAGGACAGTGAATAGTAA, for which the PBM binding z-score in test [1] is 6.11; in test [2], 1.41; in test [3], 1.44; in test [4], 6.82; in test [5] it was 6.46; in [6], 3.58. Also, the PBM binding z-score in test [7] is 6.21; in [8], 5.35; in [9], 5.72; in test [10], 2.22; in test [11] it was 0.785; in test [12], 3.3. Also, the PBM binding z-score in test [13] stood at 5.28; in [14], 3.11; in [15], 5.46; in [16], 0.884; in [17] it was 4.82; in test [18], 3.73.

Regarding CGTCCAAGGTCGAAGGTCAGTGAAGAGATGACGG, the PBM binding z-score in [1] was 3.14; in test [2], 0.000668; in test [3], -0.645; in [4], 5.43; in test [5] it was 5.79; in [6], 3.26. In addition, the PBM binding z-score is 5.18 in test [7]; 0.518 in test [8]; 2.36 in [9]; -0.273 in test [10]; -0.43 in test [11]; 1.19 in test [12]. In addition, the PBM binding z-score in test [13] amounted to 3.61; in test [14] it was 0.105; in test [15], 5.45; in test [16], 0.117; in test [17] it was 3.98; in [18], 3.62.

For the sequence CCTACTGGGCCAAAGAGGTCATTGATGCCGATAA, the PBM binding z-score in [1] was 3.88; in test [2], 2.87; in [3] it was -0.243; in test [4] it was 3.95; in test [5] it was 4.73; in [6] it was 1.71. Also, the PBM binding z-score in test [7] is 3.75; in test [8], 4.23; in test [9], 4.34; in test [10], -0.355; in [11] it was -0.682; in [12] it was 1.81. Also, the PBM binding z-score stood at 4.81 in test [13]; 4.26 in test [14]; 4.39 in test [15]; 0.256 in test [16]; 3.07 in test [17]; 3.65 in test [18].

GCTTAAGGGTCAAAGGTTATAGCATGAATAGAAT: the PBM binding z-score in test [1] came to 6.57; in [2], 1.93; in test [3] it was 1.36; in test [19], 7.18; in test [4], 11.7; in test [5] it was 9.09. The PBM binding z-score in test [6] was found to be 8.73; in test [7], 9.85; in [8], 3.81; in [9] it was 5.94; in test [10], 2.24; in test [11] it was 1.36. The PBM binding z-score in [12] stood at 4.8; in test [14] it was 0.657; in test [16], 1.94; in test [18], 4.32.
